Reference: PubChem BioAssay (NCATS)
“And” between values parts separate entries of the source, which are not always exact repeats. Equal values may be shown once. Results filed as inconclusive are left out. Where a call stands in place of a potency, no number is given. More than one record can exist for a structure, and the calls need not agree. The source made the active and inactive calls. Unless noted, calls follow the shape of the dose curve; as a rule, active = well fitted curve in the direction sought with a large enough effect; inconclusive = small, poorly fitted or top-dose-only effect, or another doubt; inactive = no such curve, though single readings can be large; an effect the other way counts as inactive or inconclusive.

Columns and labels:
[1] = target: Cytochrome P450 2C9 (Homo sapiens) (UniProt P11712); assay: qHTS Assay for Inhibitors and Substrates of Cytochrome P450 2C9 (AID 883); settings: recombinant CYP2C9, luciferin-H luminescence, 60 min; series mostly up to 57.1 µM; also: nearly all actives have a fitted effect of over 60% in size; also: potency is read from the fitted curve at half-maximal effect
How it was run: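 Human CYP2C9 (10nM) with Luciferin-H at 100uM (its KM) in 25mM KPO4; compound preincubated 10 min at 37C, then NADPH regeneration for 60 min at 37C. Luciferin read by luminescence after detection reagent; normalized to 57uM sulphaphenazole as full inhibition.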

[2] = target: Cytochrome P450 2D6 (Homo sapiens) (UniProt P10635); assay: qHTS Assay for Inhibitors and Substrates of Cytochrome P450 2D6 (AID 891); settings: recombinant CYP2D6, luciferin-ME EGE luminescence; series mostly up to 57.1 µM; also: nearly all actives have a fitted effect of over 60% in size; also: potency is read from the fitted curve at half-maximal effect;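 as to activity change, negative = inhibition: luciferin methyl ether substrate demethylated by CYP2D6 with NADPH regeneration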
How it was run: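 Human CYP2D6 (5 nM) with 30 uM Luciferin-ME EGE (at Km) in 100 mM KPO4, compound preincubated 10 min, then NADPH regeneration system for 60 min at room temperature. Luciferin read by luminescence; normalized to 1.43 uM quinidine.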

[3] = target: Cytochrome P450 2C19 (Homo sapiens) (UniProt P33261); assay: qHTS Assay for Inhibitors and Substrates of Cytochrome P450 2C19 (AID 899); settings: recombinant CYP2C19, luciferin-H EGE luminescence; series mostly up to 57.1 µM; also: nearly all actives have a fitted effect of over 60% in size; also: potency is read from the fitted curve at half-maximal effect
How it was run: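 5 nM human CYP2C19 with 10uM Luciferin-H EGE (at KM) in 50mM KPO4, compound preincubated 10 min at 37C, then NADPH regeneration for 60 min at 37C. Luciferin read by luminescence after detection reagent; normalized to 57uM ketoconazole as full inhibition.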

[4] = qHTS Assay for Identification of Small Molecule Agonists for Thrombopoietin (TPO) Signaling Pathway (AID 917); settings: TPO signaling pathway reporter cells, agonist qHTS, stimulated with TPO at its EC50; series mostly up to 38.5 µM
How it was run: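 We measured Glycoprotein IIb promoter–luciferase output in IL-3-starved Ba/F3 murine cells expressing the human TPO receptor after 24 hrs at 37 C with compounds and 26 pM TPO.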

[5] = target: Cytochrome P450 3A4 (Homo sapiens) (UniProt P08684); assay: qHTS Assay for Inhibitors and Substrates of Cytochrome P450 3A4 (AID 884); settings: recombinant CYP3A4, Luciferin-PPXE luminescence; series mostly up to 57.1 µM; also: nearly all actives have a fitted effect of over 50% in size; also: potency is read from the fitted curve at half-maximal effect
How it was run: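 20 nM human CYP3A4 with 25 uM Luciferin-PPXE (at KM) in 200 mM KPO4, preincubated 10 min with compound; NADPH regeneration started a 60 min RT reaction. Luciferin detected by luminescence, normalized to 57 uM ketoconazole as full inhibition.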

[6] = Confirmation and Secondary Assay for Modulators of Hemoglobin Beta Chain Splicing at IVS2 654 locus (AID 910); settings: HeLa EGFP-654 splicing reporter, GFP fluorescence, 48 h; series mostly up to 46.1 µM;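 also: HeLa cells stably carrying EGFP split by mutant beta-globin IVS2-654 intron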
How it was run: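 HeLa cells stably expressing EGFP interrupted by β-globin IVS2-654 intron, seeded overnight in Opti-MEM/2% FCS, then treated 2 days at 37 °C. Restored splicing read as total peak GFP intensity per well by laser scanning cytometry (488 nm excitation, 500–520 nm emission); 500 nM antisense PNA as control.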

[7] = target: Cytochrome P450 3A4 (Homo sapiens) (UniProt P08684); assay: qHTS Assay for Activators of Cytochrome P450 3A4 (AID 885); settings: recombinant CYP3A4, Luciferin-PPXE luminescence, 60 min; series mostly up to 57.1 µM; also: nearly all actives have a fitted effect of over 65% in size
How it was run: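 Steps: enzyme/substrate mix dispensed; compound added, 10 min RT; NADPH regeneration solution added, 60 min RT; luciferin detection buffer stops reaction; 20 min later luminescence measured.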

[8] = qHTS Assay for Identification of Small Molecule Antagonists for NFkB Signaling Pathway (AID 895; active = well fitted inhibition curve with a large enough effect in the signal ratio, with a control signal flat, not every such curve was filed as active; the % refers to the signal ratio; also: potency is read from the fitted curve at half-maximal effect); settings: NFkB beta-lactamase reporter cells, FRET ratio 460/530, stimulated with 10 pM TNF alpha; series mostly up to 38.3 µM
How it was run: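 ME-180 NFkB-bla cells (beta-lactamase under NFkB response element), plated overnight, treated with compound then 10 pM TNF alpha (about EC50) for 5 hrs at 37 C. LiveBLAzer FRET read at 460/530 nm emission, 405 nm excitation.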

[9] = qHTS Assay for Identification of Small Molecule Antagonists for Thrombopoietin (TPO) Signaling Pathway (AID 918); settings: TPO-dependent cell signaling reporter, antagonist mode; also: potency is read from the fitted curve at half-maximal effect; nearly all actives have a fitted effect of over 60% in size
How it was run: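 Ba/F3 (murine, hTPO-R, GPIIb-luc reporter); overnight IL-3 withdrawal; cpd + TPO 26 pM final (EC50); 24 h 37 C/5% CO2; Steadylite luminescence after 10 min RT.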

[10] = qHTS Assay for Identification of Small Molecule Agonists for Hypoxia Response Element Signaling Pathway (AID 914; active = well fitted activation curve with a large enough effect in the signal ratio, with a control signal flat, not every such curve was filed as active; the % refers to the signal ratio); settings: ME-180 (cervical carcinoma) HRE-bla reporter, beta-lactamase ratio, CoCl2, 17 h; stronger effect = higher value
How it was run: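 Cells were plated overnight, pin-dosed with compound in a titration series, co-stimulated with EC50 CoCl2 and incubated 17 hours at 37 degrees Celsius. CCF4 substrate was then loaded, and AC50 values came from the 460nm/530nm ratio.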

Chain of Cytochrome P450 2D6 (Homo sapiens) (P10635 whole entry, looked up): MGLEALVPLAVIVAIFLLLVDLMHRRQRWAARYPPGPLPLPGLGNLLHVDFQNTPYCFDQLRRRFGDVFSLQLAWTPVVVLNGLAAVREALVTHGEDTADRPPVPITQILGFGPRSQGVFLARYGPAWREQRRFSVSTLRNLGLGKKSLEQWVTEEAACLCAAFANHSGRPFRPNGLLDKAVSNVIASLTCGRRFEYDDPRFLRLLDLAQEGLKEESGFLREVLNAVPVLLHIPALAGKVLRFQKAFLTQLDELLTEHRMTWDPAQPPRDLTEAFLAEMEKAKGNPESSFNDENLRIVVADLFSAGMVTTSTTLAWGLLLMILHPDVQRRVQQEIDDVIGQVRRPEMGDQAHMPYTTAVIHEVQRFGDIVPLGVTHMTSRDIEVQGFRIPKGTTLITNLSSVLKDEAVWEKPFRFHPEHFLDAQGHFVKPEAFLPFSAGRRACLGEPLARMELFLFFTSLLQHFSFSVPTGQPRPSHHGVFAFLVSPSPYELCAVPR
Chain of Cytochrome P450 2C19 (Homo sapiens) (P33261 whole entry, looked up): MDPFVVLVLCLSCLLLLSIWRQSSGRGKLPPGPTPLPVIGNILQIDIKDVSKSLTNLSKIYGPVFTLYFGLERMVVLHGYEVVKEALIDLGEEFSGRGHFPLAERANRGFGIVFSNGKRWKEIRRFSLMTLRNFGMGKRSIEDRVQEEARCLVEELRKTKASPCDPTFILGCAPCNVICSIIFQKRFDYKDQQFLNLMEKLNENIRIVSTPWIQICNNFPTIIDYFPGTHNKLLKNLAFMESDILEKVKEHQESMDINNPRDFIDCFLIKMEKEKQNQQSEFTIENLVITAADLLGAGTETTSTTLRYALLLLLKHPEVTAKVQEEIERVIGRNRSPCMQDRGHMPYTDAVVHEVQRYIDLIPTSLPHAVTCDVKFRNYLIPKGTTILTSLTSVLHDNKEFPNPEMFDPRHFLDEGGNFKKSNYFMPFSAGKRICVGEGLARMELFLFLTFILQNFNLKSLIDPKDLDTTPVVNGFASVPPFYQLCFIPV
Chain of Cytochrome P450 2C9 (Homo sapiens) (P11712 whole entry, looked up): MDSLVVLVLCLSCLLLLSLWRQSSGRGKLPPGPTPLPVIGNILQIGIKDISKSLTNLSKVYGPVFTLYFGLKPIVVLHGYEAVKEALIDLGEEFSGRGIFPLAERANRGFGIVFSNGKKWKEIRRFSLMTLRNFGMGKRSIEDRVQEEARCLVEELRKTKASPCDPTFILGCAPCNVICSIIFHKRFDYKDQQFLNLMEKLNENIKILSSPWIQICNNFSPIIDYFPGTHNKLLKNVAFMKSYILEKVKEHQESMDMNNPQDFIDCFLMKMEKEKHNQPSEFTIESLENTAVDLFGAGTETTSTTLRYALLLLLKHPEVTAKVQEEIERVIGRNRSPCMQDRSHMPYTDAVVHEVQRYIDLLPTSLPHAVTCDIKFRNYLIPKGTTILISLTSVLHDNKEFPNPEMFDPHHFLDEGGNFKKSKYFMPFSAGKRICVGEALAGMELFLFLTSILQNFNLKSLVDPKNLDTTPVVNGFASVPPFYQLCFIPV
Chain of Cytochrome P450 3A4 (Homo sapiens) (P08684 whole entry, looked up): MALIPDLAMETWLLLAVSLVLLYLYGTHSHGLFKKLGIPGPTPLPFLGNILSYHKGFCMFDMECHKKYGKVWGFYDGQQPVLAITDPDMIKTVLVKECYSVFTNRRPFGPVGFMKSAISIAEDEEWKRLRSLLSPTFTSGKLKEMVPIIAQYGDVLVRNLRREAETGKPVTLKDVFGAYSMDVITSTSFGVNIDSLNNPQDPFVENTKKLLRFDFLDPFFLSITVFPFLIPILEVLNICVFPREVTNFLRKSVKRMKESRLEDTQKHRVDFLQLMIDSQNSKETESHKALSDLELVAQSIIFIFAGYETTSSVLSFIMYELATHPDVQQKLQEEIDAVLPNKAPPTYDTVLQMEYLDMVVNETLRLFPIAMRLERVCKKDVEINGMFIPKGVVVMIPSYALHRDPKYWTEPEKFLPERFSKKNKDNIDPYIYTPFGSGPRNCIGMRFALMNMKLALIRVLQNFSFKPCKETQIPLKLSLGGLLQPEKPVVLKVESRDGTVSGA

In the case of `Nc1cc(=O)[nH]c(N)n1`, the Potency [1] is reported as “inactive”, the Potency [2] is reported as “inactive” and the Potency [3] is reported as “inactive”. The outcome [4] was “inactive”.

With `Cc1cc2c(cc1S(N)(=O)=O)S(=O)(=O)CCC2` the Potency [1] was “inactive”.

For `NC(N)=NCCC[C@H](N)C(=O)O`, the Potency [1] was “inactive”, the Potency [2] was “inactive” and the outcome [4] was “inactive”.

With `c1ccc(CN(CC2=NCCN2)c2ccccc2)cc1` the Potency [5] was “inactive”, the Potency [2] was 2.51 µM (active) and the outcome [6] was “inactive”.

With `CCCCOC(=O)c1ccc(O)cc1` the Potency [5] was “inactive” and the Potency [3] was 6.31 µM (active).

With `CC(C)C(=O)c1c(C(C)C)nn2ccccc12` the Potency [1] was “inactive”, the Potency [2] was “inactive and 39.8 nM (active)” and the Potency [3] was “inactive”. For the same compound, the outcome [4] was “inactive”.

In the case of `Cc1ccc(C(C)C)cc2c(C)ccc1-2`, the Potency [5] is reported as “inactive” and the outcome [6] is reported as “inactive”.

With `Cc1c(Cl)cccc1Nc1ccccc1C(=O)O` the Potency [1] was 3.16 µM (active), the Potency [5] was “inactive” and the outcome [6] was “inactive”.

With `OC[C@H]1O[C@@H](O[C@@H]2[C@@H](CO)O[C@](O)(CO)[C@H]2O)[C@H](O)[C@@H](O)[C@H]1O` the Potency [5] was “inactive”.

For `O=c1cc(CO)occ1O`, the Potency [1] was “inactive”, the Potency [5] was “inactive” and the Potency [3] was “inactive”.

For `c1ccc2c(CC3=NCCN3)cccc2c1`, the Potency [5] was “inactive”, the Potency [2] was 7.94 µM (active) and the outcome [6] was “inactive”.

In the case of `COc1ccccc1O`, the Potency [5] is reported as “inactive”.

In the case of `Nc1ccc(S(=O)(=O)NC(=O)c2ccccc2)cc1`, the Potency [5] is reported as “inactive” and the outcome [6] is reported as “inactive”.

In the case of `NS(=O)(=O)c1cc2c(cc1Cl)NC(CSCc1ccccc1)=NS2(=O)=O`, the Potency [5] is reported as 25.1 µM (active), the outcome [7] is reported as “inactive” and the outcome [6] is reported as “inactive”.

With `NCCNCCNCCNCCN` the Potency [5] was “inactive”.

For `O=C1O[C@H]([C@@H](O)CO)C(O)=C1O`, the Potency [5] was “inactive”.

In the case of `[Cl][In]([Cl])[Cl]`, the Potency [5] is reported as “inactive”.

For `CN(C)CCCN1c2ccccc2CCc2ccccc21`, the outcome [1] was “inactive”, the Potency [5] was “inactive” and the outcome [5] was “inactive”. The outcome [7] was “inactive”, the outcome [3] was “inactive” and the outcome [4] was “inactive”.

With `CC1(C)OC(=O)NC1=O` the Potency [5] was “inactive” and the outcome [6] was “inactive”.

For `Nc1ccc(S(=O)(=O)Nc2nccs2)cc1`, the Potency [1] was “inactive”, the Potency [5] was “inactive” and the outcome [6] was “inactive”.

With `Cc1cc(CC(=O)O)n(C)c1C(=O)c1ccc(Cl)cc1` the Potency [5] was “inactive” and the outcome [6] was “inactive”.

With `CN(C)CCC=C1c2ccccc2CCc2ccccc21` the Potency [5] was “inactive”, the outcome [7] was “inactive” and the outcome [6] was “inactive”. The outcome [4] was “inactive”.

In the case of `CC1(C)[C@@H]2CC[C@@]1(C)C(=O)C2`, the Potency [5] is reported as “inactive”.

For `C=Cc1c(C)c2cc3[nH]c(cc4nc(cc5nc(cc1[nH]2)C(C)=C5CCC(=O)O)C(CCC(=O)O)=C4C)c(C)c3C=C`, the Potency [5] was “inactive”, the Potency [3] was “inactive” and the outcome [6] was “inactive”. For the same compound, the outcome [4] was “inactive”.

For `CCn1cc(C(=O)O)c(=O)c2cnc(N3CCNCC3)nc21`, the Potency [5] was “inactive” and the outcome [6] was “inactive”.

For `CCCCCCCCCCCCOS(=O)(=O)O`, the Potency [5] was “inactive”.

For `Cc1cccc(Nc2cc(Cl)nc(SCC(=O)O)n2)c1C`, the activity change, negative = inhibition [1] was -10.9% [at 11.4 µM] (inactive), the Potency [2] was 3.16 µM (active) and the activity change, negative = inhibition [2] was 13.3% [at 11.4 µM] (inactive). For the same compound, the activity, negative = inhibition [3] was 16.3% [at 11.4 µM] (inactive) and the outcome [6] was “inactive”.

For `CC(CN(C)C)CN1c2ccccc2CCc2ccccc21` (stereo not drawn), the outcome [7] was “inactive” and the outcome [6] was “inactive”.

For `CN(C)CCN(Cc1ccccc1)c1ccccn1`, the Potency [5] was “inactive” and the outcome [6] was “inactive”.

With `NCC(=O)CCC(=O)O` the Potency [5] was “inactive” and the outcome [6] was “inactive”.

With `CCN(CC)CCNC(=O)c1cc(Cl)c(N)cc1OC` the Potency [5] was “inactive”, the outcome [6] was “inactive” and the outcome [4] was “inactive”.

In the case of `Nc1ccc(S(=O)(=O)Nc2ccc(Cl)nn2)cc1`, the Potency [5] is reported as “inactive” and the outcome [6] is reported as “inactive”.

For `CC1=C(/C=C/C(C)=C/C=C/C(C)=C/C(=O)O)C(C)(C)CCC1`, the outcome [7] was “inactive”.

For `CN(C)CC[C@@H](c1ccc(Cl)cc1)c1ccccn1`, the Potency [5] was “inactive” and the outcome [6] was “inactive”.

For `CC(CN1c2ccccc2Sc2ccccc21)N(C)C` (stereo not drawn), the Potency [5] was “inactive” and the outcome [6] was “inactive”.

In the case of `Cc1cc2nc3c(=O)[nH]c(=O)nc-3n(C[C@H](O)[C@H](O)[C@H](O)CO)c2cc1C`, the outcome [7] is reported as “inactive”.

With `CNCCCC1c2ccccc2C=Cc2ccccc21` the outcome [7] was “inactive”, the Potency [2] was 3.98 µM (active) and the Potency [8] was 8.91 µM (active). For the same compound, the Potency [9] was 10 µM (active).

For `O=C1NS(=O)(=O)c2ccccc21`, the Potency [5] was “inactive” and the outcome [6] was “inactive”.

For `O=C(CCCN1CCN(c2ccccn2)CC1)c1ccc(F)cc1`, the Potency [5] was “inactive” and the outcome [6] was “inactive”.

With `NC(=O)NC(=O)Cc1ccccc1` the Potency [5] was “inactive” and the outcome [6] was “inactive”.

In the case of `CN(C)CCOC(C)(c1ccccc1)c1ccccn1` (stereo not drawn), the Potency [5] is reported as “inactive” and the outcome [6] is reported as “inactive”.

In the case of `CCN(CC)CCCC(C)Nc1c2ccc(Cl)cc2nc2ccc(OC)cc12` (stereo not drawn), the outcome [7] is reported as “inactive”.

In the case of `OCC(O)CN1CCN(c2ccccc2)CC1` (stereo not drawn), the Potency [5] is reported as “inactive” and the outcome [6] is reported as “inactive”.

For `O=c1cc[nH]c(=S)[nH]1`, the Potency [5] was “inactive” and the outcome [6] was “inactive”.

With `CC(=O)OCC(=O)[C@@]1(O)CC[C@H]2[C@@H]3CCC4=CC(=O)CC[C@]4(C)[C@H]3C(=O)C[C@@]21C` the Potency [5] was “inactive” and the outcome [4] was “inactive”.

With `C#CCN(C)Cc1ccccc1` the Potency [5] was “inactive” and the outcome [4] was “inactive”.

In the case of `CCCCN(CCCC)CCCOC(=O)c1ccc(N)cc1`, the outcome [7] is reported as “inactive”, the Potency [2] is reported as 0.0063 µM (active) and the outcome [6] is reported as “inactive”.

In the case of `CC1=C(CC(=O)O)c2cc(F)ccc2/C1=C\c1ccc(S(C)(=O)=O)cc1`, the outcome [7] is reported as “inactive”, the Potency [3] is reported as “inactive” and the outcome [4] is reported as “inactive”.

For `CCCCN1CCCC[C@H]1C(=O)Nc1c(C)cccc1C`, the outcome [7] was “inactive” and the Potency [2] was 0.501 µM (active).

In the case of `CC(COc1ccccc1)NC(C)C(O)c1ccc(O)cc1` (stereo not drawn), the Potency [5] is reported as “inactive” and the outcome [6] is reported as “inactive”.

For `CC12CCC(CC1)C(C)(C)O2`, the Potency [5] was “inactive” and the outcome [6] was “inactive”.

With `COc1ccc2c(c1)C(=O)N(CCc1ccc(S(=O)(=O)NC(=O)NC3CCCCC3)cc1)C(=O)C2(C)C` the outcome [7] was “inactive”.

For `CCCCCCCCCCCCCCCCCCOCC(O)CO` (stereo not drawn), the Potency [5] was “inactive” and the outcome [6] was “inactive”.

For `O=C(Oc1ccccc1C(=O)O)c1ccccc1O`, the Potency [5] was “inactive” and the outcome [6] was “inactive”.

In the case of `O=C(O)c1ccccc1O`, the Potency [5] is reported as “inactive” and the outcome [6] is reported as “inactive”.

With `N=c1c[n+](N2CCOCC2)[n-]o1` the Potency [8] was “inactive”.

With `Cc1ncc([N+](=O)[O-])n1CC(O)CCl` (stereo not drawn) the activation [10] was 4.13% (inactive).

For `CCC(=O)c1ccc(O)cc1`, the activation [10] was 5.29% (inactive).
